# Results taken from PMC12529666, “Dysregulation of AGO2-miRNA dynamics underlies the AGO2-associated Lessel–Kreienkamp syndrome”.
# Legend:
# Experiment in all cases: RNA Bind-n-Seq (nitrocellulose filter binding and sequencing); miR-122 guide loaded in AGO2; 60 min incubation; 30 mM Tris pH 8.0, 100 mM potassium acetate, 2 mM magnesium acetate, 0.5 mM TCEP, 0.005% NP-40, 0.01 mg/ml yeast tRNA; 3 nM AGO2-miR-122, 100 nM RNA library; 60; high values mean tight binding
# Details in all cases: protein: recombinant; tags: His6 (N-terminal, pFastBac HTA)
# [1] = molecular target: AGO2 WT (phosphosite mutant background) (Homo sapiens, UniProt Q9UKV8 1-859, S387D;S824A;S828D;S831D;S834A)
# In short: (§1)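 Fold enrichment is each target's read fraction divided by its read fraction in the input library. Sf9 insect cells expressed His-tagged AGO2 from baculovirus; the protein was loaded with a synthetic guide RNA and purified by Ni-NTA and a biotinylated capture oligo. The bound RNA was extracted, reverse-transcribed, barcode-amplified and sequenced on Illumina.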
# AGO2 L192P = AGO2 L192P (Homo sapiens, UniProt Q9UKV8 1-859, L192P;S387D;S824A;S828D;S831D;S834A)
# In short: as §1
# AGO2 A367P = AGO2 A367P (Homo sapiens, UniProt Q9UKV8 1-859, A367P;S387D;S824A;S828D;S831D;S834A)
# In short: as §1
# AGO2 T357M = AGO2 T357M (Homo sapiens, UniProt Q9UKV8 1-859, T357M;S387D;S824A;S828D;S831D;S834A)
# In short: as §1
# AGO2 F182del = AGO2 F182del (Homo sapiens, UniProt Q9UKV8 1-859, S387D;S824A;S828D;S831D;S834A;del182-182)
# In short: as §1
# AGO2 F182del, sequence (Q9UKV8 other isoform, or with tags, fused parts or gaps S387D;S824A;S828D;S831D;S834A;del182-182): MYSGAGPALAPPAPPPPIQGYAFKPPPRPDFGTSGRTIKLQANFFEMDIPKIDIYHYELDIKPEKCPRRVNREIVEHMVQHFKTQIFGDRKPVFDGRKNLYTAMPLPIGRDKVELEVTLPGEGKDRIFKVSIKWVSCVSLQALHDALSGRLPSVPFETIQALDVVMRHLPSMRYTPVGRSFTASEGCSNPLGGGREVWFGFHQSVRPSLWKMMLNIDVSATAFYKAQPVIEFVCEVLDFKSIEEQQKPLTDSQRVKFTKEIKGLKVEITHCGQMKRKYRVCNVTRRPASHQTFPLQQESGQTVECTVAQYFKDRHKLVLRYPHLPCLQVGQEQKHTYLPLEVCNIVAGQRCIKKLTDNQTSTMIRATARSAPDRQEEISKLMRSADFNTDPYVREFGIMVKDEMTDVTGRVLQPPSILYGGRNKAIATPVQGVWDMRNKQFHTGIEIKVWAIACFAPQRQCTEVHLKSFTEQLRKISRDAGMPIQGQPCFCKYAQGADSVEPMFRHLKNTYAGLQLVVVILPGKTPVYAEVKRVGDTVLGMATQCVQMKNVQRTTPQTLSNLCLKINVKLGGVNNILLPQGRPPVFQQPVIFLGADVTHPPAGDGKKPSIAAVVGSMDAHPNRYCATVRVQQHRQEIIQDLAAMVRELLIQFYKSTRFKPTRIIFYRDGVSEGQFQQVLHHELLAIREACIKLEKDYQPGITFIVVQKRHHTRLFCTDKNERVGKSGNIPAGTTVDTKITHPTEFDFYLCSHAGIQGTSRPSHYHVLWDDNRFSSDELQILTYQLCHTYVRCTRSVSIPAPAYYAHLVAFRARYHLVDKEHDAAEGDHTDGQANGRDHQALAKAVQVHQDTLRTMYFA
# AGO2 A367P, sequence (Q9UKV8 whole entry A367P/S387D/S824A/S828D/S831D/S834A): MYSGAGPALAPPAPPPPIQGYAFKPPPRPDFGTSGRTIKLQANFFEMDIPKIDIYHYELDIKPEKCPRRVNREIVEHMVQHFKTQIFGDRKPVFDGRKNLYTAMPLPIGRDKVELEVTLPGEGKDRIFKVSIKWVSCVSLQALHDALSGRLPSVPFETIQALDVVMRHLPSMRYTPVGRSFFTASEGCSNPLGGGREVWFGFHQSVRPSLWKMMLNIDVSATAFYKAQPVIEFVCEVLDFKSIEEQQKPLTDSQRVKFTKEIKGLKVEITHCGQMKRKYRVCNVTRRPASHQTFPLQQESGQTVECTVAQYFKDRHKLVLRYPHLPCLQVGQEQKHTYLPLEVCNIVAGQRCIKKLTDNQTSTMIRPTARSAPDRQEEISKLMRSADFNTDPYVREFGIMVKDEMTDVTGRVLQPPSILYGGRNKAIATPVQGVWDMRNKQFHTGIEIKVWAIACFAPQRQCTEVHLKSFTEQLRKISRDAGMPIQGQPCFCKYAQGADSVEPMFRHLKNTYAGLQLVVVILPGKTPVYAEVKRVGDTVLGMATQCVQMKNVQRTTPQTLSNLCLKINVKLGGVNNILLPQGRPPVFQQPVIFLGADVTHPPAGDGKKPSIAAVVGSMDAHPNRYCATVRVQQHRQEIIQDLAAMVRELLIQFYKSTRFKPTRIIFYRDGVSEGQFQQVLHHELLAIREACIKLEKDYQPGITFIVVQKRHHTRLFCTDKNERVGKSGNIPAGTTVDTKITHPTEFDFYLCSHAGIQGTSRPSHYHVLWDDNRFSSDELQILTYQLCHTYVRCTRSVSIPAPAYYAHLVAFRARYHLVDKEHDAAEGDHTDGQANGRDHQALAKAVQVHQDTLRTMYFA
# AGO2 L192P, sequence (Q9UKV8 whole entry L192P/S387D/S824A/S828D/S831D/S834A): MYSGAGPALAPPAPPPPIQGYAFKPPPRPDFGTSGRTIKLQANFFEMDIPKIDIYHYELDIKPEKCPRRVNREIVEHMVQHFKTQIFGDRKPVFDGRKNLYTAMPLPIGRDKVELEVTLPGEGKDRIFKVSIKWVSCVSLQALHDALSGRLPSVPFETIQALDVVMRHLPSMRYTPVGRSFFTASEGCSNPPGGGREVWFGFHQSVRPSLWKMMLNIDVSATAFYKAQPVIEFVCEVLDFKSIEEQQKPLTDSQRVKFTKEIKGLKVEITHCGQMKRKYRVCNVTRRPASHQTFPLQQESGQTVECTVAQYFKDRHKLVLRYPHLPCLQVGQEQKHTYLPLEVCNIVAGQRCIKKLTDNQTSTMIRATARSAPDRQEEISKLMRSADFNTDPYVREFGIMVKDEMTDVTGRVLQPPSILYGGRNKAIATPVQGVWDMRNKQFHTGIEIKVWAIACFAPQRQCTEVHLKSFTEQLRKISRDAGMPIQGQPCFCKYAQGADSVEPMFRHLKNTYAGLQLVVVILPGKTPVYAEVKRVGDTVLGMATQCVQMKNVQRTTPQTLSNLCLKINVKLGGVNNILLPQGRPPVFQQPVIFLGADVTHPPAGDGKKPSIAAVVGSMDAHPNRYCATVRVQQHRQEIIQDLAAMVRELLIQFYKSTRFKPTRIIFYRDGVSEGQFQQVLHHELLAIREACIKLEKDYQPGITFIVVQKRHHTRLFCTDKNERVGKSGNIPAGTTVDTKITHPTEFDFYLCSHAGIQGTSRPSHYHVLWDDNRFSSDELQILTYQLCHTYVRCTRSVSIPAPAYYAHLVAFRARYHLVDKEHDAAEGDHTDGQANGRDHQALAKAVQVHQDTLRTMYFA
# AGO2 T357M, sequence (Q9UKV8 whole entry T357M/S387D/S824A/S828D/S831D/S834A): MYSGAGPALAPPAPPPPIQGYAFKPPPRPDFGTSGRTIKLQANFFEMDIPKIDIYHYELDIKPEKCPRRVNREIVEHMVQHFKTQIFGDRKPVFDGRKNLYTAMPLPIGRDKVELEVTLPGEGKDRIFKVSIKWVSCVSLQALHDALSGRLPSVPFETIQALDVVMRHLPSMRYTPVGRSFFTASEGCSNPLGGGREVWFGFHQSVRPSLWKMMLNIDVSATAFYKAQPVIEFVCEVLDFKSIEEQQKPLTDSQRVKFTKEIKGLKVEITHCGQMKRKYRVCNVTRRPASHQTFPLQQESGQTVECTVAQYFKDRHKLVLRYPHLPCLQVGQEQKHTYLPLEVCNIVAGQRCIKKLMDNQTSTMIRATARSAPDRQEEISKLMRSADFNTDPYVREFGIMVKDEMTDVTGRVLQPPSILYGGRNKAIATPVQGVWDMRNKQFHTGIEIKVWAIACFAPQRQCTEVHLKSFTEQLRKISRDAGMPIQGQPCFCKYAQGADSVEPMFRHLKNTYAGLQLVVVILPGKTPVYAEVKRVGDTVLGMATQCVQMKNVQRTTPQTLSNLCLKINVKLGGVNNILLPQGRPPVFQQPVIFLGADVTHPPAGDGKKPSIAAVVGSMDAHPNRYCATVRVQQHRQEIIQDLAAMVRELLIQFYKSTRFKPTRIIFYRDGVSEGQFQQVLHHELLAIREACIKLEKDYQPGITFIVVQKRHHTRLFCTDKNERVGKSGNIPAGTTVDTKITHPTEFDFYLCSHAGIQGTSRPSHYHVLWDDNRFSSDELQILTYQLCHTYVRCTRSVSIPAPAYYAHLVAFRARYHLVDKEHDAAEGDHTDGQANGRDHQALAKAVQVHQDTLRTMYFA
# AGO2 WT (phosphosite mutant background), sequence (Q9UKV8 whole entry S387D/S824A/S828D/S831D/S834A): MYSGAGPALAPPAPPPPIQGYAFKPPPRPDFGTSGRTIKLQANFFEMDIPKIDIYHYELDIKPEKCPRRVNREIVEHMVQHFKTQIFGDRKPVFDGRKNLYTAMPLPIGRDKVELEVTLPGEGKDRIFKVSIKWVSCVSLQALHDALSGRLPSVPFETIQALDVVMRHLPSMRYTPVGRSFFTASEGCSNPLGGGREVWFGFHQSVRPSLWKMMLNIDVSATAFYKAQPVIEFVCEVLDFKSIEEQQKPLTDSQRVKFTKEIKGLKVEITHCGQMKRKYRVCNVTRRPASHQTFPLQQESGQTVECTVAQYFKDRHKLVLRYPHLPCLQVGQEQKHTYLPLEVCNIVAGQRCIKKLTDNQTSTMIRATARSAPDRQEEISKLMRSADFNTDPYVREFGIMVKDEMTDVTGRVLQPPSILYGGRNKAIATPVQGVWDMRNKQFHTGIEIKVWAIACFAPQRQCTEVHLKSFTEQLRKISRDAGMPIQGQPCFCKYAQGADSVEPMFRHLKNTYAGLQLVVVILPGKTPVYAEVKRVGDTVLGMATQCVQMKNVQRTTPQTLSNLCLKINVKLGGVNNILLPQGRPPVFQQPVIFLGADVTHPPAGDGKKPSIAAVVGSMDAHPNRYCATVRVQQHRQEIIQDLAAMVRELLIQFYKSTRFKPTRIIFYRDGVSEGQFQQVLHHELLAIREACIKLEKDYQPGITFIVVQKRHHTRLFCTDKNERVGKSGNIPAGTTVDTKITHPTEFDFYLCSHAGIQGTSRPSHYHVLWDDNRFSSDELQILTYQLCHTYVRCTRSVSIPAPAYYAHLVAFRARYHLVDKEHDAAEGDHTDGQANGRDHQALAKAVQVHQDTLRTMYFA
Binder,binding signal [1],binding signal (AGO2 L192P),binding signal (AGO2 A367P),binding signal (AGO2 T357M),binding signal (AGO2 F182del)
"ATACTTTA (ssRNA, constant regions annealed to DNA blockers; guide miR-122 5' phosphate) RNA 1: GAGUUCUACAGUCCGACGAUCCCAACAUACUUUACACCUGGAAUUCUCGGGUGCCAA RNA 2: UGGAGUGUGACAAUGGUGUUUG DNA 1: GATCGTCGGACTGTAGAACTC DNA 2: TTGGCACCCGAGAATTCCA",0.121 fold enrichment over input,0.536 fold enrichment over input,0.174 fold enrichment over input,0.643 fold enrichment over input,
"ACGCTCCA (ssRNA, constant regions annealed to DNA blockers; guide miR-122 5' phosphate) RNA 1: GAGUUCUACAGUCCGACGAUCCCAACACGCUCCACACCUGGAAUUCUCGGGUGCCAA RNA 2: UGGAGUGUGACAAUGGUGUUUG DNA 1: GATCGTCGGACTGTAGAACTC DNA 2: TTGGCACCCGAGAATTCCA",5.29 fold enrichment over input,12.3 fold enrichment over input,13.1 fold enrichment over input,2.94 fold enrichment over input,16.9 fold enrichment over input
"GCGTCTCA (ssRNA, constant regions annealed to DNA blockers; guide miR-122 5' phosphate) RNA 1: GAGUUCUACAGUCCGACGAUCCCAACGCGUCUCACACCUGGAAUUCUCGGGUGCCAA RNA 2: UGGAGUGUGACAAUGGUGUUUG DNA 1: GATCGTCGGACTGTAGAACTC DNA 2: TTGGCACCCGAGAATTCCA",0.14 fold enrichment over input,0.529 fold enrichment over input,0.271 fold enrichment over input,0.646 fold enrichment over input,0.747 fold enrichment over input
"GTATCCCA (ssRNA, constant regions annealed to DNA blockers; guide miR-122 5' phosphate) RNA 1: GAGUUCUACAGUCCGACGAUCCCAACGUAUCCCACACCUGGAAUUCUCGGGUGCCAA RNA 2: UGGAGUGUGACAAUGGUGUUUG DNA 1: GATCGTCGGACTGTAGAACTC DNA 2: TTGGCACCCGAGAATTCCA",0.162 fold enrichment over input,0.517 fold enrichment over input,0.408 fold enrichment over input,0.614 fold enrichment over input,0.832 fold enrichment over input
"GTATCTCA (ssRNA, constant regions annealed to DNA blockers; guide miR-122 5' phosphate) RNA 1: GAGUUCUACAGUCCGACGAUCCCAACGUAUCUCACACCUGGAAUUCUCGGGUGCCAA RNA 2: UGGAGUGUGACAAUGGUGUUUG DNA 1: GATCGTCGGACTGTAGAACTC DNA 2: TTGGCACCCGAGAATTCCA",0.141 fold enrichment over input,0.597 fold enrichment over input,0.455 fold enrichment over input,0.579 fold enrichment over input,1.35 fold enrichment over input
"ACGCTCCG (ssRNA, constant regions annealed to DNA blockers; guide miR-122 5' phosphate) RNA 1: GAGUUCUACAGUCCGACGAUCCCAACACGCUCCGCACCUGGAAUUCUCGGGUGCCAA RNA 2: UGGAGUGUGACAAUGGUGUUUG DNA 1: GATCGTCGGACTGTAGAACTC DNA 2: TTGGCACCCGAGAATTCCA",3.15 fold enrichment over input,10.8 fold enrichment over input,14 fold enrichment over input,1.98 fold enrichment over input,15.2 fold enrichment over input
"ATGTTTCA (ssRNA, constant regions annealed to DNA blockers; guide miR-122 5' phosphate) RNA 1: GAGUUCUACAGUCCGACGAUCCCAACAUGUUUCACACCUGGAAUUCUCGGGUGCCAA RNA 2: UGGAGUGUGACAAUGGUGUUUG DNA 1: GATCGTCGGACTGTAGAACTC DNA 2: TTGGCACCCGAGAATTCCA",0.125 fold enrichment over input,0.54 fold enrichment over input,0.311 fold enrichment over input,0.58 fold enrichment over input,0.814 fold enrichment over input
"GTGCTCCG (ssRNA, constant regions annealed to DNA blockers; guide miR-122 5' phosphate) RNA 1: GAGUUCUACAGUCCGACGAUCCCAACGUGCUCCGCACCUGGAAUUCUCGGGUGCCAA RNA 2: UGGAGUGUGACAAUGGUGUUUG DNA 1: GATCGTCGGACTGTAGAACTC DNA 2: TTGGCACCCGAGAATTCCA",0.149 fold enrichment over input,0.546 fold enrichment over input,0.535 fold enrichment over input,0.617 fold enrichment over input,0.426 fold enrichment over input
"ATGCCTCA (ssRNA, constant regions annealed to DNA blockers; guide miR-122 5' phosphate) RNA 1: GAGUUCUACAGUCCGACGAUCCCAACAUGCCUCACACCUGGAAUUCUCGGGUGCCAA RNA 2: UGGAGUGUGACAAUGGUGUUUG DNA 1: GATCGTCGGACTGTAGAACTC DNA 2: TTGGCACCCGAGAATTCCA",0.127 fold enrichment over input,0.547 fold enrichment over input,0.307 fold enrichment over input,0.637 fold enrichment over input,0.9 fold enrichment over input
"ACATCCTG (ssRNA, constant regions annealed to DNA blockers; guide miR-122 5' phosphate) RNA 1: GAGUUCUACAGUCCGACGAUCCCAACACAUCCUGCACCUGGAAUUCUCGGGUGCCAA RNA 2: UGGAGUGUGACAAUGGUGUUUG DNA 1: GATCGTCGGACTGTAGAACTC DNA 2: TTGGCACCCGAGAATTCCA",0.144 fold enrichment over input,0.376 fold enrichment over input,0.171 fold enrichment over input,0.475 fold enrichment over input,0.153 fold enrichment over input
"ATGTTCCA (ssRNA, constant regions annealed to DNA blockers; guide miR-122 5' phosphate) RNA 1: GAGUUCUACAGUCCGACGAUCCCAACAUGUUCCACACCUGGAAUUCUCGGGUGCCAA RNA 2: UGGAGUGUGACAAUGGUGUUUG DNA 1: GATCGTCGGACTGTAGAACTC DNA 2: TTGGCACCCGAGAATTCCA",0.148 fold enrichment over input,0.552 fold enrichment over input,0.299 fold enrichment over input,0.682 fold enrichment over input,0.701 fold enrichment over input
"ATATTTTA (ssRNA, constant regions annealed to DNA blockers; guide miR-122 5' phosphate) RNA 1: GAGUUCUACAGUCCGACGAUCCCAACAUAUUUUACACCUGGAAUUCUCGGGUGCCAA RNA 2: UGGAGUGUGACAAUGGUGUUUG DNA 1: GATCGTCGGACTGTAGAACTC DNA 2: TTGGCACCCGAGAATTCCA",0.127 fold enrichment over input,0.509 fold enrichment over input,0.189 fold enrichment over input,0.697 fold enrichment over input,
"GTATTTCA (ssRNA, constant regions annealed to DNA blockers; guide miR-122 5' phosphate) RNA 1: GAGUUCUACAGUCCGACGAUCCCAACGUAUUUCACACCUGGAAUUCUCGGGUGCCAA RNA 2: UGGAGUGUGACAAUGGUGUUUG DNA 1: GATCGTCGGACTGTAGAACTC DNA 2: TTGGCACCCGAGAATTCCA",0.136 fold enrichment over input,0.545 fold enrichment over input,0.337 fold enrichment over input,0.647 fold enrichment over input,0.805 fold enrichment over input
"ACATCCCG (ssRNA, constant regions annealed to DNA blockers; guide miR-122 5' phosphate) RNA 1: GAGUUCUACAGUCCGACGAUCCCAACACAUCCCGCACCUGGAAUUCUCGGGUGCCAA RNA 2: UGGAGUGUGACAAUGGUGUUUG DNA 1: GATCGTCGGACTGTAGAACTC DNA 2: TTGGCACCCGAGAATTCCA",0.128 fold enrichment over input,0.38 fold enrichment over input,0.158 fold enrichment over input,0.471 fold enrichment over input,0.144 fold enrichment over input
"ATGCTTCA (ssRNA, constant regions annealed to DNA blockers; guide miR-122 5' phosphate) RNA 1: GAGUUCUACAGUCCGACGAUCCCAACAUGCUUCACACCUGGAAUUCUCGGGUGCCAA RNA 2: UGGAGUGUGACAAUGGUGUUUG DNA 1: GATCGTCGGACTGTAGAACTC DNA 2: TTGGCACCCGAGAATTCCA",0.135 fold enrichment over input,0.573 fold enrichment over input,0.309 fold enrichment over input,0.582 fold enrichment over input,0.842 fold enrichment over input
"ATATTTCA (ssRNA, constant regions annealed to DNA blockers; guide miR-122 5' phosphate) RNA 1: GAGUUCUACAGUCCGACGAUCCCAACAUAUUUCACACCUGGAAUUCUCGGGUGCCAA RNA 2: UGGAGUGUGACAAUGGUGUUUG DNA 1: GATCGTCGGACTGTAGAACTC DNA 2: TTGGCACCCGAGAATTCCA",0.141 fold enrichment over input,0.626 fold enrichment over input,0.373 fold enrichment over input,0.697 fold enrichment over input,1.09 fold enrichment over input
"ACGTTTCA (ssRNA, constant regions annealed to DNA blockers; guide miR-122 5' phosphate) RNA 1: GAGUUCUACAGUCCGACGAUCCCAACACGUUUCACACCUGGAAUUCUCGGGUGCCAA RNA 2: UGGAGUGUGACAAUGGUGUUUG DNA 1: GATCGTCGGACTGTAGAACTC DNA 2: TTGGCACCCGAGAATTCCA",0.146 fold enrichment over input,0.656 fold enrichment over input,0.363 fold enrichment over input,0.572 fold enrichment over input,1.44 fold enrichment over input
"GCACTTCA (ssRNA, constant regions annealed to DNA blockers; guide miR-122 5' phosphate) RNA 1: GAGUUCUACAGUCCGACGAUCCCAACGCACUUCACACCUGGAAUUCUCGGGUGCCAA RNA 2: UGGAGUGUGACAAUGGUGUUUG DNA 1: GATCGTCGGACTGTAGAACTC DNA 2: TTGGCACCCGAGAATTCCA",0.149 fold enrichment over input,0.575 fold enrichment over input,0.348 fold enrichment over input,0.655 fold enrichment over input,0.82 fold enrichment over input
"GCACTCTG (ssRNA, constant regions annealed to DNA blockers; guide miR-122 5' phosphate) RNA 1: GAGUUCUACAGUCCGACGAUCCCAACGCACUCUGCACCUGGAAUUCUCGGGUGCCAA RNA 2: UGGAGUGUGACAAUGGUGUUUG DNA 1: GATCGTCGGACTGTAGAACTC DNA 2: TTGGCACCCGAGAATTCCA",0.143 fold enrichment over input,0.491 fold enrichment over input,0.33 fold enrichment over input,0.457 fold enrichment over input,0.887 fold enrichment over input
